Source: PubChem BioAssay (EPA / NIEHS)
Inconclusive results are not listed. Activity calls are given as the source filed them. Rule for the calls, unless noted: active = hit-call score of the fitted dose curve at least 0.9, where 1 is the maximum; inactive = score below 0.9.

Experiments:
[1] = molecular target: Paired box protein Pax-6 (Homo sapiens) (UniProt P26367); experiment: ATG_Pax6_CIS: Attagene CIS-FACTORIAL HepG2 Assay for human Paired Box 6 (PAX6) (AID 2282956); conditions: HepG2 CIS-FACTORIAL PAX6 reporter transcription, RNA readout; actives raise or lower the signal
Method in brief: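 After twenty-four hours of chemical exposure, transfected HepG2 cells are harvested for RNA. Cis-promoter reporter transcripts are amplified, fluorescently labelled and sized by capillary electrophoresis, with gain and loss of signal scored against DMSO.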

[2] = ATG_PXRE_CIS: Attagene CIS-FACTORIAL HepG2 Assay for human Pregnane X Receptor Element (PXRE) (AID 2282957); conditions: HepG2 Attagene CIS-FACTORIAL PXRE reporter, mRNA; actives raise or lower the signal
Method in brief: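 Cells: HepG2, transiently transfected reporter units under cis promoter control. Exposure: 24 h. Detection: reporter mRNA via RT-PCR/CE fluorescence; bidirectional fitting, DMSO-referenced.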

[3] = ATG_Sox_CIS: Attagene CIS-FACTORIAL HepG2 Assay for human SRY-box transcription factor (SOX) (AID 2282960); conditions: HepG2 Attagene cis-factorial SOX reporter, mRNA; actives raise or lower the signal
Method in brief: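 HepG2, cis reporter units, 24 h exposure. Reporter mRNA: RT-PCR → FAM labelling → HpaI → CE fluorescence. Bidirectional fit vs DMSO.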

[4] = molecular target: Transcription factor Sp1 (Homo sapiens) (UniProt P08047); experiment: ATG_Sp1_CIS: Attagene CIS-FACTORIAL HepG2 Assay for human Specificity Protein 1 (Sp1) (AID 2282961); conditions: HepG2 Sp1 cis-reporter transcription, actives raise or lower the signal
Method in brief: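 Liver-derived HepG2 cells, cis-element reporter library, 24 h treatment; RNA isolated, cDNA amplified with reporter-specific primers, FAM-labeled fragments sized on capillary analyzer. DMSO baseline, bidirectional curve fit.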

[5] = ATG_SREBP_CIS: Attagene CIS-FACTORIAL HepG2 Assay for human Sterol Regulatory Element Binding (SREBP) (AID 2282962); conditions: HepG2 Attagene cis-factorial SREBP reporter, mRNA; actives raise or lower the signal
Method in brief: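 Twenty-four hours after chemical dosing of transfected HepG2 cultures, reporter RNA was converted to cDNA, amplified, end-labelled with 6-FAM and resolved by capillary electrophoresis. Responses were fitted relative to DMSO.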

[6] = molecular target: Signal transducer and activator of transcription 3 (Homo sapiens) (UniProt P40763); experiment: ATG_STAT3_CIS: Attagene CIS-FACTORIAL HepG2 Assay for human Signal Transducer and Activator of Transcription 3 (STAT3) (AID 2282963); conditions: HepG2, Attagene cis-factorial STAT3 reporter transcription; actives raise or lower the signal
Method in brief: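 HepG2 cells transiently transfected with cis-element-driven multiple reporter transcription units; after 24 h chemical exposure, reporter mRNA measured by RT-PCR, 6-FAM primer-extension labelling, HpaI digestion and capillary electrophoresis. Bidirectional fitting versus DMSO baseline.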

[7] = ATG_TA_CIS: Attagene CIS-FACTORIAL HepG2 Assay for human TA Basal Promoter (AID 2282964); conditions: HepG2 Attagene CIS-factorial TA basal promoter reporter; actives raise or lower the signal
Method in brief: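 Background internal-marker endpoint from a 52-component HepG2 cis-reporter panel. Cells treated 24 h; reporter transcripts quantified via RT-PCR and CE fluorescence against DMSO baseline.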

[8] = ATG_TAL_CIS: Attagene CIS-FACTORIAL HepG2 Assay for human TAL Basal Promoter (AID 2282966); conditions: HepG2 Attagene cis-factorial TAL promoter reporter; actives raise or lower the signal;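 note: background control endpoint measuring basal TAL promoter reporter mRNA not a specific factor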
Method in brief: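 RT-PCR plus capillary electrophoresis quantifies reporter mRNA induction in transiently transfected HepG2 cells after 24 h chemical treatment. DMSO serves as negative control and baseline for bidirectional fitting.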

[9] = ATG_TGFb_CIS: Attagene CIS-FACTORIAL HepG2 Assay for human Transforming Growth Factor (TGF) (AID 2282967); conditions: HepG2 Attagene CIS TGFb reporter, mRNA transcription; actives raise or lower the signal
Method in brief: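 Liver HepG2 line, cis-factorial reporter panel, 24 h dosing. Quantitation: RT-PCR products labeled with 6-FAM, cut with HpaI, resolved by capillary electrophoresis; DMSO-referenced bidirectional analysis.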

[10] = ATG_VDRE_CIS: Attagene CIS-FACTORIAL HepG2 Assay for human Vitamin D Receptor Element (VDRE) (AID 2282968); conditions: HepG2 VDRE cis-reporter transcription, actives raise or lower the signal
Method in brief: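 HepG2 cells transiently transfected with cis-element reporter units, dosed 24 h; reporter mRNA measured by RT-PCR, 6-FAM labeling, HpaI digestion and capillary electrophoresis. Activity fitted bidirectionally against DMSO baseline.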

[11] = molecular target: X-box-binding protein 1 (Homo sapiens) (UniProt P17861); experiment: ATG_Xbp1_CIS: Attagene CIS-FACTORIAL HepG2 Assay for human X-box Binding Protein 1 (XBP1) (AID 2282972); conditions: HepG2 XBP1 cis-element reporter, Attagene multiplex; actives raise or lower the signal
Method in brief: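 After a 24-hour chemical exposure of HepG2 cells carrying cis-regulated reporters, reporter mRNA levels are assessed. Quantification uses RT-PCR, 6-FAM labelling and capillary electrophoresis. Gain- or loss-of-signal is fitted against DMSO.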

[12] = ATG_M_19_TRANS: Attagene TRANS-FACTORIAL HepG2 Assay for M19 Transcription Factor (Internal Marker) (AID 2282974; active = hit-call score of the fitted dose curve at least 0.9, where 1 is the maximum); conditions: HepG2 Attagene TRANS-FACTORIAL M19 internal marker reporter
Method in brief: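 Transfected HepG2 (GAL4-UAS MRTUs), 24 h compound, TriZol RNA, DNase-treated RT, reporter PCR, FAM label, HpaI digest, CE fluorescence; gain vs DMSO.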

[13] = molecular target: Glucocorticoid receptor (Homo sapiens) (UniProt P04150); experiment: ATG_GR_TRANS: Attagene TRANS-FACTORIAL HepG2 Assay for human Glucocorticoid Receptor (GR) (AID 2282978; active = hit-call score of the fitted dose curve at least 0.9, where 1 is the maximum;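 note: activators score as hits since higher reporter transcript over DMSO is fitted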); conditions: HepG2 Attagene TRANS GR reporter, mRNA transcription
Method in brief: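 After 24 h incubation with test chemical, transfected HepG2 cells were lysed for RNA; reporter cDNA was amplified, FAM-labelled, HpaI-digested and sized on a capillary analyser. Signal gain relative to DMSO was scored.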

[14] = ATG_TCF_b_cat_CIS: Attagene CIS-FACTORIAL HepG2 Assay for human T-Cell-Factor with beta-catenin (TCF/b-cat) (AID 2282965); conditions: HepG2 TCF/beta-catenin cis-reporter transcription, actives raise or lower the signal
Method in brief: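 In this cis-format system, transfected HepG2 cells report endogenous transcription factor activity. Readout after 24 h exposure is reporter transcript abundance from RT-PCR and capillary electrophoresis, analysed for gain or loss of signal versus DMSO.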

[15] = molecular target: Nuclear receptor subfamily 1 group I member 3 (Homo sapiens) (UniProt Q14994); experiment: ATG_CAR_TRANS: Attagene TRANS-FACTORIAL HepG2 Assay for human Constitutive Androstane Receptor (CAR) (AID 2282969; active = hit-call score of the fitted dose curve at least 0.9, where 1 is the maximum;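 note: activators raise reporter mRNA above DMSO so AC50 marks induction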); conditions: HepG2 Attagene TRANS-FACTORIAL CAR reporter
Method in brief: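 HepG2 cells transiently transfected with multiplexed GAL4-UAS reporter units expressing chimeric NR-Gal4 proteins; compound exposure 24 h. Reporter mRNA measured by RT-PCR, 6-FAM labelling, HpaI digestion and capillary electrophoresis; gain-of-signal fitted against DMSO baseline.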

[16] = ATG_GAL4_TRANS: Attagene TRANS-FACTORIAL HepG2 Assay for GAL4 (Internal Marker) (AID 2282976; active = hit-call score of the fitted dose curve at least 0.9, where 1 is the maximum); conditions: HepG2 Attagene TRANS GAL4 internal marker reporter
Method in brief: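 In transfected human HepG2 liver cells dosed 24 h, GAL4 reporter mRNA serves as a baseline marker. Detection by RT-PCR with fluorescent capillary electrophoresis, activity fitted upward relative to DMSO.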

[17] = ATG_PPRE_CIS: Attagene CIS-FACTORIAL HepG2 Assay for human Peroxisome Proliferator-activated Response Element (PPRE) (AID 2282958); conditions: HepG2 PPRE cis-element reporter, Attagene transcription factor profiling; actives raise or lower the signal
Method in brief: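 PPRE activity in HepG2: transient cis-reporter transfection, 24 h compound incubation, reporter mRNA by RT-PCR and CE fluorescence; gain/loss fitted against DMSO.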

[18] = ATG_RORE_CIS: Attagene CIS-FACTORIAL HepG2 Assay for human RAR-related Orphan Receptor Element (RORE) (AID 2282959); conditions: HepG2 Attagene cis-factorial RORE reporter, mRNA; actives raise or lower the signal
Method in brief: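 A 24-hour exposure of transfected HepG2 hepatoma cells precedes RNA isolation and reporter RT-PCR. Labeled products are digested with HpaI and resolved by capillary electrophoresis, with gain or loss of signal scored relative to DMSO.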

[19] = molecular target: Steroid hormone receptor ERR1 (Homo sapiens) (UniProt P11474); experiment: ATG_ERRa_TRANS: Attagene TRANS-FACTORIAL HepG2 Assay for human Estrogen-Related Receptor alpha (ERRa) (AID 2282971; active = hit-call score of the fitted dose curve at least 0.9, where 1 is the maximum); conditions: HepG2 Attagene TRANS reporter, ERRa transactivation
Method in brief: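 Reporter transcripts from ERRa-Gal4 chimera activity measured in transiently transfected human HepG2 cells 24 hours after dosing, using RT-PCR with 6-FAM primer extension, HpaI digestion and capillary electrophoresis; DMSO is baseline.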

[20] = molecular target: Estrogen-related receptor gamma (Homo sapiens) (UniProt P62508); experiment: ATG_ERRg_TRANS: Attagene TRANS-FACTORIAL HepG2 Assay for human Estrogen-Related Receptor gamma (ERRg) (AID 2282977; active = hit-call score of the fitted dose curve at least 0.9, where 1 is the maximum;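 note: hits increase reporter signal over DMSO so potencies reflect activators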); conditions: HepG2 Attagene TRANS reporter, ERRg transactivation
Method in brief: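 HepG2 cells transiently transfected with multiplexed GAL4-UAS reporter units and chimeric NR-Gal4 constructs were exposed to test chemicals for 24 h. Reporter mRNA was measured by RT-PCR, 6-FAM primer extension, HpaI digestion and capillary electrophoresis; gain-of-signal versus DMSO.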

Measured: AC50

Steroid hormone receptor ERR1 (Homo sapiens), sequence (P11474 whole entry, looked up, the tested form may be a part): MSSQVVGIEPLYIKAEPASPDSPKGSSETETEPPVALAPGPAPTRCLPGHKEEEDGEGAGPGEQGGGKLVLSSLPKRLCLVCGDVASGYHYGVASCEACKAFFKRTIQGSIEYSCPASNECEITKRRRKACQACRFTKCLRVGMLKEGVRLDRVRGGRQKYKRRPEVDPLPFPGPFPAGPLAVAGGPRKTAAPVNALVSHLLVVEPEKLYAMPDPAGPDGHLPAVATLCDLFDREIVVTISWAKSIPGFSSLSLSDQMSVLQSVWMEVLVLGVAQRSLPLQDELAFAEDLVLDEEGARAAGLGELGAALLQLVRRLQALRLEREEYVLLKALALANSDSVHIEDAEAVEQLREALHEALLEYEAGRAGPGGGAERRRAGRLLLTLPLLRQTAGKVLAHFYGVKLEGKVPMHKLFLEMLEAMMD
Nuclear receptor subfamily 1 group I member 3 (Homo sapiens), sequence (Q14994 whole entry, looked up, the tested form may be a part): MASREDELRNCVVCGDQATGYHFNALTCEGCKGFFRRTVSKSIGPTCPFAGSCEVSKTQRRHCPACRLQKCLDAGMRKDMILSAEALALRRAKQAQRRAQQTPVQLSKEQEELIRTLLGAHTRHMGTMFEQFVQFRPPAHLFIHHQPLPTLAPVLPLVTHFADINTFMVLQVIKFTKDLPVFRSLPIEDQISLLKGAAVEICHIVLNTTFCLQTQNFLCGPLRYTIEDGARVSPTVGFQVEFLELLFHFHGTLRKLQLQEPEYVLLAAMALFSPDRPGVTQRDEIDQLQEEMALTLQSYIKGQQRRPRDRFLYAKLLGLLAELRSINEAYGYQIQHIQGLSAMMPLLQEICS
X-box-binding protein 1 (Homo sapiens), sequence (P17861 whole entry, looked up): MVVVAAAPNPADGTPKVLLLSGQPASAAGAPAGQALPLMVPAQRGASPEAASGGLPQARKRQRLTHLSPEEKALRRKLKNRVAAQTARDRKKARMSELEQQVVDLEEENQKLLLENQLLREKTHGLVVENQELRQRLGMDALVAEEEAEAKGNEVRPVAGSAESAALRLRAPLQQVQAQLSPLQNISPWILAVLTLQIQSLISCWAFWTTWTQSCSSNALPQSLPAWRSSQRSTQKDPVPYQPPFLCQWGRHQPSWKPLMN
Transcription factor Sp1 (Homo sapiens), sequence (P08047 whole entry, looked up, the tested form may be a part): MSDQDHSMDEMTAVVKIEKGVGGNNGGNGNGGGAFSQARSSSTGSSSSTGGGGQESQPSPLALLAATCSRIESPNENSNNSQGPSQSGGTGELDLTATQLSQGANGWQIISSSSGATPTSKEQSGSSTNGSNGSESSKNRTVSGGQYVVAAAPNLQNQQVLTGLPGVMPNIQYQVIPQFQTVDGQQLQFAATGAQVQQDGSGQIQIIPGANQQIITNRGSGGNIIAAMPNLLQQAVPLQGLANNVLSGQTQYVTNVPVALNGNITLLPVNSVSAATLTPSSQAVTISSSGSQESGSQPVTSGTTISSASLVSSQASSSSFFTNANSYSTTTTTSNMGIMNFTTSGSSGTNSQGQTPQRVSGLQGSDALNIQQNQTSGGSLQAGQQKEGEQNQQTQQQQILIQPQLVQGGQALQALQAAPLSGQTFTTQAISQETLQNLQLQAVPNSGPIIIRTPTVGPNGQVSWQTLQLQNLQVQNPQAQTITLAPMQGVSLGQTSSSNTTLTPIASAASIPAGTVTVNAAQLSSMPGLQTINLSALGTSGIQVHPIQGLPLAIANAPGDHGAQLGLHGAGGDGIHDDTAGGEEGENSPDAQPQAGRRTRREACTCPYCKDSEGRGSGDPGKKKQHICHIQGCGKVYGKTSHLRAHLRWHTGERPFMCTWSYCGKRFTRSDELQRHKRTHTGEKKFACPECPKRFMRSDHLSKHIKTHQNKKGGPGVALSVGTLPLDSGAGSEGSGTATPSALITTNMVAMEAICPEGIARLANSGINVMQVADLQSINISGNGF
Glucocorticoid receptor (Homo sapiens), sequence (P04150 whole entry, looked up): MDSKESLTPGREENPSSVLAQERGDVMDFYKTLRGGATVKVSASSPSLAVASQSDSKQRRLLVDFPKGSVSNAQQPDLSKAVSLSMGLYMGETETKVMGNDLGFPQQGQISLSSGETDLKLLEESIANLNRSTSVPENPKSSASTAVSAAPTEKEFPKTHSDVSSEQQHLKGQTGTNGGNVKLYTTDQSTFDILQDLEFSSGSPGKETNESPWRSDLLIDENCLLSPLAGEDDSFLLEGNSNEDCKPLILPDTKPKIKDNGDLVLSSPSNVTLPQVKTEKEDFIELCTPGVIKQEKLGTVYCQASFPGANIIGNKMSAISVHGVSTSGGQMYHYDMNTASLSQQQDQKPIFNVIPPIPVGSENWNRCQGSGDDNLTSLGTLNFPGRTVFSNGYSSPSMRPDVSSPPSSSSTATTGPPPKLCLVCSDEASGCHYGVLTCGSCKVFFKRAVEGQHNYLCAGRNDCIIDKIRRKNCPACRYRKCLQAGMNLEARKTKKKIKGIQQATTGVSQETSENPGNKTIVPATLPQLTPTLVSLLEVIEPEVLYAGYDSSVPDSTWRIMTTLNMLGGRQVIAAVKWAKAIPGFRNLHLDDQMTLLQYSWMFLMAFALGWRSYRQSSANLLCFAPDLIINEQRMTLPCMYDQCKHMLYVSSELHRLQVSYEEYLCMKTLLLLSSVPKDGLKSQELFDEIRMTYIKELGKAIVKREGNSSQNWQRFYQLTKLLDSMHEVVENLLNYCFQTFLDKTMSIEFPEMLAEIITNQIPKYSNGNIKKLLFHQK
Signal transducer and activator of transcription 3 (Homo sapiens), sequence (P40763 whole entry, looked up): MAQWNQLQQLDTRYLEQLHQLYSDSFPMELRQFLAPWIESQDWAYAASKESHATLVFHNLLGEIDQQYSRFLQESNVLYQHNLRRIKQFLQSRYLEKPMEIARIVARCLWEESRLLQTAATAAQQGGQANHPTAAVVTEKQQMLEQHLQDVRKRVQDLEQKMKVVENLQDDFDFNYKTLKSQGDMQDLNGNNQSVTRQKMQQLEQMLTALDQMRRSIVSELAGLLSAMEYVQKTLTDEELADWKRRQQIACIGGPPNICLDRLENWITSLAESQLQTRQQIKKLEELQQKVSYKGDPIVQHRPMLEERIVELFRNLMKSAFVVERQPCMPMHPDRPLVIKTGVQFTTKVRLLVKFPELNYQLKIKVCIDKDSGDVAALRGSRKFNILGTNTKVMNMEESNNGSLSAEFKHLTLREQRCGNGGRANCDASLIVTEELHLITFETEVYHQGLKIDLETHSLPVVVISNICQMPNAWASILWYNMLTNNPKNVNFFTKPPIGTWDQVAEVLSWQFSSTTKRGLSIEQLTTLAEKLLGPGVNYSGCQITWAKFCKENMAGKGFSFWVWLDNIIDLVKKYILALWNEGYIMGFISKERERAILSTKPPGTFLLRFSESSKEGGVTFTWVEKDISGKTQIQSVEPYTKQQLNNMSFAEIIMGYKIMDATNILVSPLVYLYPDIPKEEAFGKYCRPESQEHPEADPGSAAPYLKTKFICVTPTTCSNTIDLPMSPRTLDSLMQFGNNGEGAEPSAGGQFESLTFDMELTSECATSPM
Paired box protein Pax-6 (Homo sapiens), sequence (P26367 whole entry, looked up): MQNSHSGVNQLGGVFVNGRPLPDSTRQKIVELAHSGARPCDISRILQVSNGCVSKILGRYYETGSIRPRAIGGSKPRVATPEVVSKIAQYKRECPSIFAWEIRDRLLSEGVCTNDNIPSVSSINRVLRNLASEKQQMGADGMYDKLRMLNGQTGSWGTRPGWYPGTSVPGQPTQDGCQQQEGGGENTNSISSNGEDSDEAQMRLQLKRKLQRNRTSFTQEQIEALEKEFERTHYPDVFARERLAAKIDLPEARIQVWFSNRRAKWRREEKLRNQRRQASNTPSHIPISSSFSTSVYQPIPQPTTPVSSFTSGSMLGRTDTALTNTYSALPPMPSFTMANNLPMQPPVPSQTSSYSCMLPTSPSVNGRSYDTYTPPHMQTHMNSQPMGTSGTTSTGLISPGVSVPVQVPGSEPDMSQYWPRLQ
Estrogen-related receptor gamma (Homo sapiens), sequence (P62508 whole entry, looked up, the tested form may be a part): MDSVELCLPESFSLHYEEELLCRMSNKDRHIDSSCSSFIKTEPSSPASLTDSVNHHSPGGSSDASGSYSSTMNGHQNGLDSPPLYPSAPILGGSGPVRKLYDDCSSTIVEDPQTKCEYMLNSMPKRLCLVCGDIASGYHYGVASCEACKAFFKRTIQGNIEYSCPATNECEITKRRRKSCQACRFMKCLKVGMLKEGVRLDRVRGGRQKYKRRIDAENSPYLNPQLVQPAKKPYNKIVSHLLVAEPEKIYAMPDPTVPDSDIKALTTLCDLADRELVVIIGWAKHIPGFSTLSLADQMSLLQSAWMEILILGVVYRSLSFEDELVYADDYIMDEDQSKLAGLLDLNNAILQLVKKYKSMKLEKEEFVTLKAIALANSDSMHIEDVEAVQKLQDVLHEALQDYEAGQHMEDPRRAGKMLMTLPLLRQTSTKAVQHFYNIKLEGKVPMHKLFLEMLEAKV

C=C(C)C(=O)OCCOCCOCCOC(=O)C(=C)C
inactive: [1] | [3] | [4] | [5] | [6] | [7] | [8] | [9] | [10] | [11] | [12] | [13]
active: [2] 54.8 µM

CCCOCCO
inactive: [1] | [2] | [3] | [4] | [6] | [7] | [14] | [8] | [9] | [10] | [15] | [11] | [12] | [16] | [13]

C=C(C)CNCC
inactive: [17] | [18] | [3] | [4] | [5] | [6] | [7] | [14] | [8] | [9] | [10] | [15] | [19] | [11] | [16] | [13]
active: [2] 52.9 µM

C[C@@H]1CCN(C(=O)[C@H](CCCN=C(N)N)NS(=O)(=O)c2cccc3c2NC[C@H](C)C3)[C@@H](C(=O)O)C1
inactive: [1] | [2] | [3] | [5] | [6] | [7] | [14] | [8] | [9] | [19] | [11]

CCCC(O)C(O)CO (stereo not drawn)
inactive: [1] | [2] | [3] | [4] | [5] | [6] | [7] | [14] | [8] | [9] | [12]

N#Cc1cscn1
inactive: [1] | [18] | [3] | [5] | [6] | [7] | [8] | [9] | [11]
active: [2] 71.7 µM

CN(c1nccc(=O)[nH]1)C1CCN(c2nc3ccccc3n2Cc2ccc(F)cc2)CC1
inactive: [1] | [3] | [4] | [5] | [6] | [7] | [14] | [8] | [9] | [11] | [16]
active: [2] 6.61 µM

C=C(CC(=O)O)C(=O)O
inactive: [1] | [2] | [18] | [3] | [6] | [7] | [14] | [8] | [9] | [10] | [11] | [16]

CC1=CC[C@@]23C[C@@H]1C(C)(C)[C@@H]2CC[C@H]3C
inactive: [1] | [3] | [4] | [5] | [6] | [7] | [8] | [9] | [15] | [11] | [13]
active: [2] 5.2 µM

Cc1cc(CCC(=O)OCCOCCOCCOC(=O)CCc2cc(C)c(O)c(C(C)(C)C)c2)cc(C(C)(C)C)c1O
active: [2] 24.3 µM
inactive: [1] | [3] | [4] | [5] | [6] | [7] | [14] | [8] | [9] | [15] | [11] | [12] | [13]

OCC(O)c1ccccc1 (stereo not drawn)
inactive: [1] | [2] | [3] | [4] | [5] | [6] | [14] | [8] | [9] | [10] | [11] | [16]

CCCC(=O)C(CC)Sc1ccoc1C (stereo not drawn)
inactive: [1] | [3] | [4] | [5] | [6] | [7] | [14] | [8] | [9] | [15]
active: [2] 5.68 µM | [10] 26.7 µM | [11] 25.8 µM

COC(=O)c1ccc(OC)cc1
inactive: [1] | [2] | [3] | [4] | [5] | [6] | [7] | [14] | [8] | [9] | [15] | [19] | [11] | [12] | [20]
active: [13] 15.1 µM
